RGS8-Gao – modulates binding of RGS8 to human Galphao | 220,000 tested, 0.34% active | multiplexed bead flow cytometry; actives lie on both sides | AID 1423 | response (percent of control binding), % at 10 µM; in the data active = response below about 60% or above about 140%; inactive = in between;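 also: Galphao activated as the GDP aluminium fluoride complex binding bead-coupled RGS8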
Target sequence (P09471 whole entry, looked up): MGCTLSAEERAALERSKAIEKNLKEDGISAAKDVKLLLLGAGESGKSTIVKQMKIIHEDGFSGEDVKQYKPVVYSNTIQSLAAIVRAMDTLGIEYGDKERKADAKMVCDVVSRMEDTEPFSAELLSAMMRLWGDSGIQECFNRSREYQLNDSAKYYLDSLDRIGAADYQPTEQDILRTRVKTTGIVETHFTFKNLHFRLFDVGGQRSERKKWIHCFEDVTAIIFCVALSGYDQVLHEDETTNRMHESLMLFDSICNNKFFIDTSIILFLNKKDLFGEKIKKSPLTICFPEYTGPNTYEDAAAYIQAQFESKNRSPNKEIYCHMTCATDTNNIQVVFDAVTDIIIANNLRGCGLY
RGS7-Gao reg – modulates binding of RGS7 to human Galphao | binding response (% of control), % at 10 µM | P09471 | Multiplexed bead flow cytometry; actives lie on both sides | 220,000 tested, 0.35% active; in the data active = binding response below about 49% or above about 150%; inconclusive = no clear call, values can overlap the other calls; inactive = in between;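 also: fluorescent Galphao held in activated GDP-AlF4 state binding bead-coupled RGS7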
GSH bead fluor – GSH bead compound fluorescence profile; fluorescence (KMESF) at 10 µM; GSH beads flow cytometry, compound fluorescence 488/530 nm; hits give high values; AID 1776; 190,000 tested, 0.25% active; in the data active = fluorescence above about 89;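 also: glutathione beads carrying GST-tagged Bcl family fusion proteins plus one bare bead set; values are compound well signal with DMSO vehicle wells as background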
RGS4-Gao reg – modulates binding of RGS4 to human Galphao. Multiplexed bead flow cytometry; actives lie on both sides. binding response (% of control), % at 10 µM. 220,000 tested, 0.33% active; in the data active = binding response below about 49% or above about 150%; inactive = in between;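 also: fluorescent Galphao activated with aluminum fluoride binding bead-coupled RGS4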
RGS16-Gao HTS – RGS16-Galphao interaction regulator (human); binding response (% of control), % at 10 µM; AID 1441; O15492+P09471; 220,000 tested, 0.38% active; bead-based flow cytometry RGS16-Galphao binding, fluorescence; actives lie on both sides;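 also: Galphao activated by GDP with aluminum fluoride before binding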
Target sequence (O15492 whole entry, looked up): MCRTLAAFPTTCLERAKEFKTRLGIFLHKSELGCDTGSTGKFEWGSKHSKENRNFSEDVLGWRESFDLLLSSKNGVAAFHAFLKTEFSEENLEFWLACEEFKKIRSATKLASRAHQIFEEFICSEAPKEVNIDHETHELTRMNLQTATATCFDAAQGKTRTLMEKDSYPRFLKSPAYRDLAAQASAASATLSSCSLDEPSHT
Target sequence (P09471 whole entry, looked up): as the sequence (P09471 whole entry, looked up) above
Avidin fluor – compound fluoresces at 488/530 nm on avidin beads; fluorescence (KMESF) at 10 µM; 220,000 tested, 0.38% active; compound fluorescence 488/530 nm, flow cytometry; hits give high values; in the data active = fluorescence above about 47
RGS4-Gao HTS – regulators of human RGS4-Galphao interaction; shares compounds with RGS16-Gao HTS; multiplexed bead flow cytometry, RGS–Galpha-o binding; RGS4–Galpha-o binding response, % at 10 µM; 1,600 tested, 99% active;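 also: fluorescently labeled Galpha-o bound to GDP with aluminium fluoride binding biotinylated RGS beads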
Biotin-avidin – interferes with biotinylated probe binding to avidin beads. shares compounds with RGS16-Gao HTS. streptavidin beads, fluorescein-biotin binding, flow cytometry. inhibition, % at 10 µM. 1,700 tested, under 10 active. AID 1783;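 active = inhibition above 50%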;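 also: median green fluorescence of gated singlet beads compared with DMSO control wells; 0% = DMSO wells and 100% = complete loss of bead fluorescence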
RGS8-Gao single – confirmation of regulators of human RGS8-Galphao interaction; shares compounds with RGS16-Gao HTS; bead-based flow cytometry RGS8-Galphao binding, fluorescence; actives lie on both sides; binding response (% of control), % at 10 µM; 1,700 tested, 3% active; in the data active = binding response below about 72% or above about 130%; inactive = in between;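 also: Galphao activated as GDP AlF4 complex before binding bead RGS8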
RGS7-Gao single – RGS7-Galphao interaction regulation, single point confirmation | shares compounds with RGS16-Gao HTS | bead-based flow cytometry RGS7-Galphao binding; actives lie on both sides | response (percent of control binding), % at 10 µM | 1,700 tested, 7.8% active; in the data active = response below about 75% or above about 130%; inactive = in between;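 also: fluorescent Galphao activated with GDP and aluminum fluoride binding bead-coupled RGS7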
RGS16-Gao single – confirmation of regulators of human RGS16-Galphao interaction. 1,700 tested, 4% active. response (% of control binding), % at 10 µM. shares compounds with RGS16-Gao HTS. bead-based flow cytometry, RGS16-Galphao binding; actives lie on both sides. AID 1838; in the data active = response below about 74% or above about 130%; inactive = in between;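 also: Galphao activated as the GDP aluminium fluoride complex binding bead-coupled RGS16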
RGS4-Gao single – RGS4-Galphao interaction regulation, single point confirmation; shares compounds with RGS16-Gao HTS; RGS4-Galphao binding, multiplexed bead flow cytometry; actives lie on both sides; binding response (% of control), % at 10 µM; 1,700 tested, 4% active; AID 1840; in the data active = binding response below about 74% or above about 130%; inactive = in between
RGS19-Gao conf – confirmation of regulators of human RGS19-Galphao interaction. AID 1841. bead-based flow cytometry RGS19-Galphao binding; actives lie on both sides. response (percent of control binding), % at 10 µM. shares compounds with RGS16-Gao HTS. 1,700 tested, 5% active; in the data active = response below about 50% or above about 160%; inactive = in between;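 also: 100% = no compound control and 0% = blank background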
* marks the source's active call; other numbers are inactive results; ? = inconclusive; nt = no result given; ! = a repeat was not active; [ ] = another dose, or the depositor's remark. Most compounds without a hit are left out; they make up all but 1.2% or so of the library. Unless noted, no rule for the calls is given here.

SMILES	RGS8-Gao	RGS7-Gao reg	GSH bead fluor	RGS4-Gao reg	RGS16-Gao HTS	Avidin fluor	others
O=C1CN=C(c2ccccc2)c2cc(Br)ccc2N1Cc1cc(=O)n2ccccc2n1	104	107	184*	106	111	23
COC(=O)c1c(C)n(Cc2ccc3c(c2)OCO3)c2ccc(O)cc12	100	104	49	106	113	41
CC(C)N1CC=C(c2c[nH]c3ccccc23)CC1	96	98	19	95	97	22
C=CCn1c(O)c(C(CC)=NCCc2ccccc2)c(=O)[nH]c1=O	98	98	56	99	98	8
Cc1ccccc1-n1c(O)c(/C=N/N2CCOCC2)c(=O)[nH]c1=S	84	138	18	150*[activator]	46	78*	Biotin-avidin=-1;RGS8-Gao single=101;RGS7-Gao single=101;RGS16-Gao single=104;RGS4-Gao single=101;RGS19-Gao conf=115
CC(=NCc1ccco1)c1c(O)n(-c2ccc(C)cc2)c(=O)[nH]c1=O	105	?	nt	109	107	3
O=c1[nH]c(=O)n(CCC2=CCCCC2)c(O)c1C=Nc1cccc(F)c1	102	113	12	100	97	57*
CC(C)NS(=O)(=O)c1ccc(OCC(=O)N2CCN(C)CC2)cc1	185*[activator]	130	20	134	381	5	RGS4-Gao HTS=134*
CC1(C)CC(=O)C(C=NCCN2CCN(C(=O)Cc3ccc(F)cc3)CC2)=C(O)C1	100	101	14	98	95	25
O=C1NC(=O)N(CC2CCCO2)C(=O)/C1=C/c1cccs1 (stereo not given)	108	?	nt	185*[activator]	160	75*	Biotin-avidin=2;RGS8-Gao single=88;RGS7-Gao single=93;RGS16-Gao single=93;RGS4-Gao single=99;RGS19-Gao conf=87
CN(C)C(=O)Nc1cccc(OC(=O)N(C)C)c1	99	281*[activator]	22	126	108	178*	RGS4-Gao HTS=126*;Biotin-avidin=0;RGS8-Gao single=98;RGS7-Gao single=99;RGS16-Gao single=101;RGS4-Gao single=101;RGS19-Gao conf=101
Nc1ccccc1N=Cc1c(O)n(CCC2=CCCCC2)c(=O)[nH]c1=O	100	96	10	100	100	19
Nc1c2c(nc3sc4c(c13)CCCCC4)CCCC2	97	104	10	102	89	3
NNc1n[nH]c(=S)n1N	104	?	nt	144	144	88*
O=P(O)(O)C#Cc1ccccc1	97	97	261*	98	95	9
O=c1c2ccccc2nc(-c2ccco2)n1-c1ccccc1	106	109	125*	118	113	12
CC(=O)NN1C(=O)c2ccccc2NC1c1cccnc1 (stereo not given)	105	105	19	104	104	11
CC(=NCCN1CCOCC1)c1c(O)n(-c2ccccc2C)c(=O)[nH]c1=O	28*	9.2*	12	-2.9*	3.0*	nt
CC(C)(C)c1nc(NCc2ccc3c(c2)OCO3)c2nnn(Cc3ccccc3Cl)c2n1	100	102	141*	101	104	4
Cc1nnc2n1-c1ccc(Cl)cc1C(c1ccccc1)=NC2	100	101	65	101	98	7
CCOC(=O)N1CCC(NC(=O)CCc2nc(C3=CCN(C)CC3)no2)CC1	101	190*[activator]	23	125	109	166*	RGS4-Gao HTS=125*
Cc1c(N=Nc2c(O)n(C)c(=O)n(C)c2=O)c(=O)n(-c2ccccc2)n1C	58*	66	12	65	1	6	RGS4-Gao HTS=65*;Biotin-avidin=1;RGS8-Gao single=100;RGS7-Gao single=99;RGS16-Gao single=98;RGS4-Gao single=102;RGS19-Gao conf=92
O=C(O)CC1OCC=C2CN3CCC45C6=CC(=O)C(=O)C([N+](=O)[O-])=C6NC4C1C2CC35 (stereo not given)	69	?	nt	46*	47	2	Biotin-avidin=-1;RGS8-Gao single=99;RGS7-Gao single=97;RGS16-Gao single=97;RGS4-Gao single=101;RGS19-Gao conf=98
S=C1CN=C(c2ccccc2Cl)c2cc(Cl)ccc2N1	100	94	119*	95	100	5
Cc1nn(-c2ccccc2)c(Cl)c1C1C(C#N)=C(N)Oc2c1c(=O)oc1ccccc21 (stereo not given)	101	100	33	100	102	14
SMILES	RGS8-Gao	RGS7-Gao reg	GSH bead fluor	RGS4-Gao reg	RGS16-Gao HTS	Avidin fluor	others
Cn1c(O)c(/C=C/C=Nc2ccccc2)c(=O)n(C)c1=S	101	115	23	128	124	33
CN(C)P(=O)(NC(=O)c1cccn1C)N(C)C	102	105	8	104	102	14
Cn1cccc1CN1CCN(C(=O)COc2ccccc2)CC1	96	95	17	92	88	14
CN(C)P(=NC(=S)c1cccn1C)(N(C)C)N(C)C	101	116	27	107	107	58*
COc1cc2c(cc1OC)CN(c1ccc([N+](=O)[O-])c(C(F)(F)F)c1)CC2	100	99	19	102	107	7
CC1CCCN(C(=O)c2ccc(N3CC4CC(C3)c3cccc(=O)n3C4)c([N+](=O)[O-])c2)C1 (stereo not given)	99	106	15	102	102	10
Cc1n[nH]c(C)c1CCN	102	102	16	104	105	59*
CCOc1ccc(Cc2c(O)[nH]c(=O)[nH]c2=O)cc1	100	99	13	98	97	36
Cc1ccc(NP(=O)(Oc2ccccc2F)Oc2ccccc2F)cc1	97	107	20	98	98	48*
CCCCn1c(=O)c(C(=O)Nc2ccsc2C(=O)OC)c(O)c2ccccc21	101	97	10	98	100	3
CC1(C)CN=C(Nc2ccc(F)c(Cl)c2)S1	102	?	nt	105	105	3
O=c1[nH]c(=O)n(Cc2ccc(F)cc2)c(O)c1C=NCCCO	97	156*[activator]	17	110	107	122*	RGS4-Gao HTS=110*;Biotin-avidin=-1;RGS8-Gao single=98;RGS7-Gao single=95;RGS16-Gao single=96;RGS4-Gao single=97;RGS19-Gao conf=99
